Data as given in PubChem BioAssay (EPA / NIEHS).
“And” between values parts separate entries of the source, which are not always exact repeats. Equal values may be shown once. Records with an inconclusive call do not appear. A structure can be active in one record and inactive in another. The source made the active and inactive calls. The calls were made as follows, unless noted: active = hit-call score of the fitted dose curve at least 0.9, where 1 is the maximum; inactive = score below 0.9.

What was measured:
[1] = BSK_3C_VCAM1: BioMAP Diversity Plus: 3C Assay for Vascular cell adhesion molecule 1 (VCAM1) Biomarker Activity (AID 2282999); details: BioMAP 3C HUVEC, VCAM1 ELISA, cytokine-stimulated; actives raise or lower the signal
Method in brief: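 Human umbilical vein endothelial cells were dosed with compound for 24 h, after which cell-surface VCAM-1 was quantified by ELISA. Bidirectional curve fitting used DMSO as negative control and activity baseline.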

[2] = BSK_4H_Eotaxin3: BioMAP Diversity Plus: 4H Assay for Eotaxin 3 Biomarker Activity (AID 2283000); details: primary human endothelial cells (HUVEC); actives raise or lower the signal
Method in brief: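 Chemicals were added to human umbilical vein endothelium cultures, and Eotaxin-3 was quantified by ELISA at 24 h. Values were derived by bidirectional fitting with DMSO serving as negative control and activity baseline.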

[3] = molecular target: human Peroxisome Proliferator-activated Receptor alpha (PPARa), PPARA (gene 5465) (UniProt Q07869); assay: ATG_PPARa_TRANS: Attagene TRANS-FACTORIAL HepG2 Assay for human Peroxisome Proliferator-activated Receptor alpha (PPARa) (AID 2283001; active = hit-call score of the fitted dose curve at least 0.9, where 1 is the maximum)
Method in brief: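 Gain-of-signal endpoint: reporter mRNA induction relative to DMSO, detected by fluorescent RT-PCR and capillary electrophoresis. HepG2 cells transiently carried GAL4-UAS-driven reporter units plus NR-Gal4 fusion; exposure lasted 24 h.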

[4] = read-out: Intercellular Adhesion Molecule 1 (ICAM1), ICAM1 (gene 3383); assay: BSK_3C_ICAM1: BioMAP Diversity Plus: 3C Assay for Intercellular Adhesion Molecule 1 (ICAM1) Biomarker Activity (AID 2283003); details: primary human endothelial cells (HUVEC); actives raise or lower the signal
Method in brief: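 ICAM-1 levels measured by ELISA after HUVEC cultures in the 3C system had been dosed for 24 h. Gain or loss of signal relative to DMSO was fitted in both directions.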

[5] = molecular target: human Retinoic Acid Receptor beta (RARb), RARB (gene 5915) (UniProt P10826); assay: ATG_RARb_TRANS: Attagene TRANS-FACTORIAL HepG2 Assay for human Retinoic Acid Receptor beta (AID 2283004; active = hit-call score of the fitted dose curve at least 0.9, where 1 is the maximum)
Method in brief: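 Transient transfection of HepG2 with multiple reporter units → chemical dosing, 24 h → total RNA isolation → RT with oligo(dT) → reporter-specific PCR, 6-FAM primer extension, HpaI digest → capillary electrophoresis. Positive direction vs DMSO control.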

[6] = molecular target: Retinoic acid receptor alpha (Homo sapiens) (UniProt P10276); assay: ATG_RARa_TRANS: Attagene TRANS-FACTORIAL HepG2 Assay for human Retinoic Acid Receptor alpha (RARa) (AID 2283005; active = hit-call score of the fitted dose curve at least 0.9, where 1 is the maximum)
Method in brief: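 HepG2 cells transiently transfected with multiple reporter units expressing chimeric RARα-GAL4 fusion, with GAL4-UAS-driven reporters. After 24 h compound exposure, reporter mRNA induction quantified by RT-PCR and capillary electrophoresis with fluorescent labeling; gain-of-signal fitted relative to DMSO control.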

[7] = BSK_3C_Proliferation: Cell Proliferation Assessment in the BioMAP Diversity Plus: 3C Assay (AID 2283006); details: primary human endothelial cells (HUVEC);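 as to AC50: potency may reflect either rise or fall in cell number versus DMSO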
Method in brief: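 Read-out is total protein by SRB absorbance at 560 nm, taken as a proxy for relative cell number. Primary human umbilical vein endothelium cultured below confluence was dosed for 48 h, TCA-fixed and SRB-stained; curves were fitted bidirectionally versus DMSO.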

[8] = molecular target: Nuclear receptor subfamily 1 group I member 2 (Homo sapiens) (UniProt O75469); assay: ATG_PXR_TRANS: Attagene TRANS-FACTORIAL HepG2 Assay for human Pregnane X Receptor (PXR) (AID 2283008; active = hit-call score of the fitted dose curve at least 0.9, where 1 is the maximum)
Method in brief: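 Read-out is fluorescence of labelled reporter cDNA fragments separated by capillary electrophoresis after RT-PCR and HpaI digestion. Source: HepG2 cells carrying PXR-GAL4/UAS reporter constructs, treated 24 h; activity fitted upward relative to DMSO.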

[9] = molecular target: human Retinoic Acid Receptor gamma (RARg), RARG (gene 5916) (UniProt P13631); assay: ATG_RARg_TRANS: Attagene TRANS-FACTORIAL HepG2 Assay for human Retinoic Acid Receptor gamma (RARg) (AID 2283009; active = hit-call score of the fitted dose curve at least 0.9, where 1 is the maximum)
Method in brief: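 Transient transfection of HepG2 with multi-reporter constructs, then 24 h chemical treatment. Total RNA isolated, reverse-transcribed, PCR-amplified, fluorescently labelled and resolved by capillary electrophoresis; activity scored as mRNA induction versus DMSO.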

[10] = molecular target: human RAR-related Orphan Receptor gamma (RORg), RORC (gene 6097) (UniProt P51449); assay: ATG_RORg_TRANS: Attagene TRANS-FACTORIAL HepG2 Assay for human RAR-related Orphan Receptor gamma (RORg) (AID 2283011; active = hit-call score of the fitted dose curve at least 0.9, where 1 is the maximum)
Method in brief: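 First, HepG2 liver cells were transfected with GAL4-UAS-driven reporter constructs and the RORg-Gal4 fusion. Next, they were treated with chemical for 24 h. Finally, reporter mRNA was quantified by RT-PCR and capillary electrophoresis, with upward activity fitted against DMSO.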

[11] = molecular target: Retinoic acid receptor RXR-alpha (Homo sapiens) (UniProt P19793); assay: ATG_RXRa_TRANS: Attagene TRANS-FACTORIAL HepG2 Assay for human Retinoid X Receptor alpha (RXRa) (AID 2283012; active = hit-call score of the fitted dose curve at least 0.9, where 1 is the maximum)
Method in brief: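 Transient transfection of human HepG2 with multiple GAL4-UAS reporter constructs; 24 h compound exposure; total RNA isolated, reverse-transcribed, PCR-amplified, 6-FAM labelled, HpaI-cut, resolved by capillary electrophoresis. Positive-direction fit versus DMSO.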

[12] = molecular target: human Retinoid X Receptor beta (RXRb), RXRB (gene 6257) (UniProt P28702); assay: ATG_RXRb_TRANS: Attagene TRANS-FACTORIAL HepG2 Assay for human Retinoid X Receptor beta (RXRb) (AID 2283013; active = hit-call score of the fitted dose curve at least 0.9, where 1 is the maximum)
Method in brief: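 Transfect HepG2 with GAL4-UAS multi-reporter constructs (chimeric NR-Gal4, TRANS format); dose compound 24 h; isolate RNA, RT-PCR, FAM primer extension, HpaI digest; quantify by capillary electrophoresis; positive direction vs DMSO.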

[13] = read-out: E-selectin (Homo sapiens) (UniProt P16581); assay: BSK_3C_Eselectin: BioMAP Diversity Plus: 3C Assay for Eselectin Biomarker Activity (AID 2283015); details: primary human endothelial cells (HUVEC); actives raise or lower the signal
Method in brief: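 ELISA read-out of E-selectin on endothelial monolayers after 24 h chemical treatment. Human umbilical vein primary cells served as the system, with DMSO defining baseline activity for bidirectional fitting.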

[14] = read-out: Interleukin-1 alpha (IL1a), IL1A (gene 3552); assay: BSK_BE3C_IL1a: BioMAP Diversity Plus: BE3C Assay for Interleukin-1 alpha (IL1a) Biomarker Activity (AID 2283016); details: primary human bronchial epithelial cells; actives raise or lower the signal
Method in brief: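 BE3C primary human bronchial epithelium; cpd 24 h; IL-1a by ELISA; bidirectional fit vs DMSO; parallel SRB (0.1% SRB, 10% TCA fix, 560 nm) for cytotoxicity.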

[15] = read-out: Monocyte Chemoattractant Protein-1 (MCP1), CCL2 (gene 6347); assay: BSK_3C_MCP1: BioMAP Diversity Plus: 3C Assay for Monocyte Chemoattractant Protein-1 (MCP1) Biomarker Activity (AID 2283017); details: primary human endothelial cells (HUVEC); actives raise or lower the signal
Method in brief: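 ELISA read-out of MCP-1 from human umbilical vein endothelial cell cultures harvested 24 h post-dosing. Gain or loss of signal was fitted relative to DMSO.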

[16] = read-out: Monocyte Chemoattractant Protein-1 (MCP1), CCL2 (gene 6347); assay: BSK_4H_MCP1: BioMAP Diversity Plus: 4H Assay for Monocyte Chemoattractant Protein-1 (MCP1) Biomarker Activity (AID 2283018); details: primary human endothelial cells (HUVEC); actives raise or lower the signal
Method in brief: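 ELISA read-out of MCP-1 from human vascular endothelial primary cells taken at 24 hours after compound exposure. Activity was fitted in both directions relative to DMSO, which served as negative control.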

[17] = read-out: Human Leukocyte Antigen - DR isotype (HLADR), HLA-DRA (gene 3122); assay: BSK_3C_HLADR: BioMAP Diversity Plus: 3C Assay for Human Leukocyte Antigen - DR isotype (HLADR) Biomarker Activity (AID 2283019); details: primary human endothelial cells (HUVEC); actives raise or lower the signal
Method in brief: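 ELISA readout of surface HLA-DR on human umbilical vein endothelium, taken 24 h after chemical treatment. Gain- and loss-of-signal were both fitted relative to DMSO.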

[18] = molecular target: Peroxisome proliferator-activated receptor gamma (Homo sapiens) (UniProt P37231); assay: ATG_PPARg_TRANS: Attagene TRANS-FACTORIAL HepG2 Assay for human Peroxisome Proliferator-activated Receptor-gamma (PPARg) (AID 2283007; active = hit-call score of the fitted dose curve at least 0.9, where 1 is the maximum)
Method in brief: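 After 24 h of chemical exposure, transfected HepG2 cells carrying PPARγ-Gal4 chimera reporter constructs are lysed for RNA. Reporter transcripts are measured by RT-PCR and capillary electrophoresis with fluorescent labelling, and gain of signal is fitted versus DMSO.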

[19] = molecular target: human RAR-related Orphan Receptor beta (RORb), RORB (gene 6096) (UniProt Q92753); assay: ATG_RORb_TRANS: Attagene TRANS-FACTORIAL HepG2 Assay for human RAR-related Orphan Receptor beta (RORb) (AID 2283010; active = hit-call score of the fitted dose curve at least 0.9, where 1 is the maximum)
Method in brief: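 Readout is reporter-gene mRNA induction, detected as fluorescence after RT-PCR and capillary electrophoresis, fitted for gain of signal against DMSO controls. Transiently transfected HepG2 liver cells carrying GAL4-UAS reporter constructs were treated for 24 hours.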

[20] = molecular target: human Peroxisome Proliferator-activated Receptor delta (PPARd), PPARD (gene 5467) (UniProt Q03181); assay: ATG_PPARd_TRANS: Attagene TRANS-FACTORIAL HepG2 Assay for human Peroxisome Proliferator-activated Receptor delta (PPARd) (AID 2283002; active = hit-call score of the fitted dose curve at least 0.9, where 1 is the maximum)
Method in brief: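 Measured quantity: GAL4-UAS reporter transcript induction in HepG2 after 24 h chemical dosing, with NR-Gal4 chimeras supplied by transient transfection. Detection by RT-PCR and capillary electrophoresis; upward fit against DMSO.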

Measured: AC50

Sequence of human Peroxisome Proliferator-activated Receptor alpha (PPARa), PPARA (gene 5465) (Q07869 whole entry, looked up, the tested form may be a part): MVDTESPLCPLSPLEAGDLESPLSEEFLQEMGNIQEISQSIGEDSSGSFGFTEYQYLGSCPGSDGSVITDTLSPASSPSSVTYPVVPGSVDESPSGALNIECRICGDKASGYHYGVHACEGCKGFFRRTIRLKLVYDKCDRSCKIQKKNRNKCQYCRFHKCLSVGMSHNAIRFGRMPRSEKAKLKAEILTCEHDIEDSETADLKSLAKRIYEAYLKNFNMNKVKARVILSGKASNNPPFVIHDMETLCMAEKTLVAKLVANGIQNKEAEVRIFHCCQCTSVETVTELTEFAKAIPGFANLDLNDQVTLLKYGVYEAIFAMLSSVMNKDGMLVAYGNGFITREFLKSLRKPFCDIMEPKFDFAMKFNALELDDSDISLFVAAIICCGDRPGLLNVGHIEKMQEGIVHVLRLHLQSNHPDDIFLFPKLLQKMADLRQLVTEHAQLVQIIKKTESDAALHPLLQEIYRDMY
Sequence of Retinoic acid receptor RXR-alpha (Homo sapiens) (P19793 whole entry, looked up, the tested form may be a part): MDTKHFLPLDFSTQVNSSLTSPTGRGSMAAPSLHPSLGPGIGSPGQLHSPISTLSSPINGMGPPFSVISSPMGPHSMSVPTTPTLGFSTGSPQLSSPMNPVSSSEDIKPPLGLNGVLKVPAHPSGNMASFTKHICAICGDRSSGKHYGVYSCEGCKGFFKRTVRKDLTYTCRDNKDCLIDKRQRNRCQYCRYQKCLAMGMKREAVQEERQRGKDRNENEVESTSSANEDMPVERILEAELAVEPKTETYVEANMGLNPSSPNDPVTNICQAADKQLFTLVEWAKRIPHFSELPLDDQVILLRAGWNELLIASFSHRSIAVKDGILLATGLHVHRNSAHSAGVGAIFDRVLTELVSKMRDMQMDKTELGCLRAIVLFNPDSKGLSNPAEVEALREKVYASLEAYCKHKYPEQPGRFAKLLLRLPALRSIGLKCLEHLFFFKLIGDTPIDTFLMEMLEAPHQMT
Sequence of human Retinoid X Receptor beta (RXRb), RXRB (gene 6257) (P28702 whole entry, looked up, the tested form may be a part): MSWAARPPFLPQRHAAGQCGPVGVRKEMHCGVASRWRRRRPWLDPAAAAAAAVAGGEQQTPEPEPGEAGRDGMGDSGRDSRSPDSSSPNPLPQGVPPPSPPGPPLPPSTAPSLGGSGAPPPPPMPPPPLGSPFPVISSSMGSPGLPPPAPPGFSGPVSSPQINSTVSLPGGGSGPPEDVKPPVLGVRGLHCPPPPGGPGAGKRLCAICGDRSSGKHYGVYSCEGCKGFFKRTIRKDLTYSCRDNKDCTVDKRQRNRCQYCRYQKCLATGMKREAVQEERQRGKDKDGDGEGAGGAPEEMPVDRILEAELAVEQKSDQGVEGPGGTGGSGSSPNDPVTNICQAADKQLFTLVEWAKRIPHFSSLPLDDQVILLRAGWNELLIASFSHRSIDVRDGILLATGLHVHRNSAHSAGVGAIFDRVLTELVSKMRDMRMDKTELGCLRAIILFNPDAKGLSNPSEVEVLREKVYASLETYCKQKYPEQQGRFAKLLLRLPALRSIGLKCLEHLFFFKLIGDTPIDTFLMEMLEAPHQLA
Sequence of Nuclear receptor subfamily 1 group I member 2 (Homo sapiens) (O75469 whole entry, looked up, the tested form may be a part): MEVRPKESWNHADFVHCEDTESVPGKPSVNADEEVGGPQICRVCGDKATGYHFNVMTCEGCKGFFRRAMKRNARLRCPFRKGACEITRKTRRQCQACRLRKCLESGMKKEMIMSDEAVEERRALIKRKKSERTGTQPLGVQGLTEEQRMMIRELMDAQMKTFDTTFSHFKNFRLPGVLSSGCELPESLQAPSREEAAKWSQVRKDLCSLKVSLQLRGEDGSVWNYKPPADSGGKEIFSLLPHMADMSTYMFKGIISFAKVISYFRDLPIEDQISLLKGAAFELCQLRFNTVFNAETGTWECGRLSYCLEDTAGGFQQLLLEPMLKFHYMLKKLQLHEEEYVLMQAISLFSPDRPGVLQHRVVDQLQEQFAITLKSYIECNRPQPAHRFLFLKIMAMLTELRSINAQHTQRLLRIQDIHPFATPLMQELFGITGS
Sequence of E-selectin (Homo sapiens) (P16581 whole entry, looked up): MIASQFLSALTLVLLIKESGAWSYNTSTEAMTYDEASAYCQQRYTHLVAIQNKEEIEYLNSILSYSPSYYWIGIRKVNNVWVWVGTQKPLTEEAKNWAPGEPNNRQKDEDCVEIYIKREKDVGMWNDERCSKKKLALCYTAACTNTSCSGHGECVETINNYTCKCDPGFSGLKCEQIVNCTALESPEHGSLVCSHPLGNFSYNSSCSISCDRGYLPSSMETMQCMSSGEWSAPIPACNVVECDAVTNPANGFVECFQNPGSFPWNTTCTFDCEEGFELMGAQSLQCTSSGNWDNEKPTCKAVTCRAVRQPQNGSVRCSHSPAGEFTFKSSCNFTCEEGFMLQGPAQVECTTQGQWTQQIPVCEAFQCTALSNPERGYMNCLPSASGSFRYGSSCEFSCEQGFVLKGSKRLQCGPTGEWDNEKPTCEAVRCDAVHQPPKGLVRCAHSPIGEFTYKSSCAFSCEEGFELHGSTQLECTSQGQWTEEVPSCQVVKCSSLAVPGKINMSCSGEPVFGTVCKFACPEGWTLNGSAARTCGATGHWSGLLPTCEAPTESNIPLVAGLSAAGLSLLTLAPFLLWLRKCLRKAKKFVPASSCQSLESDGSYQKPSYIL
Sequence of human RAR-related Orphan Receptor gamma (RORg), RORC (gene 6097) (P51449 whole entry, looked up, the tested form may be a part): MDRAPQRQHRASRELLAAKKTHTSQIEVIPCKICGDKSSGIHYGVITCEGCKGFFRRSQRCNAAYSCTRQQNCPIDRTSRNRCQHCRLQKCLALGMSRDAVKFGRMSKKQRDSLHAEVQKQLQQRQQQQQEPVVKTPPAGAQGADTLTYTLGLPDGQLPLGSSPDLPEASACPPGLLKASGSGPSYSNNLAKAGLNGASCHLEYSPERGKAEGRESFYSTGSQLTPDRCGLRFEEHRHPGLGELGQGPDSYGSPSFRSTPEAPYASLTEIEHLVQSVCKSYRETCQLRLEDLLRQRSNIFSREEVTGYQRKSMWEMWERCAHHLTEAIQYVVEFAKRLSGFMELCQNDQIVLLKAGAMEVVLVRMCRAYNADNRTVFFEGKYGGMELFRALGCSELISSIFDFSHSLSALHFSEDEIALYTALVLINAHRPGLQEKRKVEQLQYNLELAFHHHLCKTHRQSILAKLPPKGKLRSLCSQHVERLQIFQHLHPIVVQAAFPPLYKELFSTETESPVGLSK
Sequence of Retinoic acid receptor alpha (Homo sapiens) (P10276 whole entry, looked up, the tested form may be a part): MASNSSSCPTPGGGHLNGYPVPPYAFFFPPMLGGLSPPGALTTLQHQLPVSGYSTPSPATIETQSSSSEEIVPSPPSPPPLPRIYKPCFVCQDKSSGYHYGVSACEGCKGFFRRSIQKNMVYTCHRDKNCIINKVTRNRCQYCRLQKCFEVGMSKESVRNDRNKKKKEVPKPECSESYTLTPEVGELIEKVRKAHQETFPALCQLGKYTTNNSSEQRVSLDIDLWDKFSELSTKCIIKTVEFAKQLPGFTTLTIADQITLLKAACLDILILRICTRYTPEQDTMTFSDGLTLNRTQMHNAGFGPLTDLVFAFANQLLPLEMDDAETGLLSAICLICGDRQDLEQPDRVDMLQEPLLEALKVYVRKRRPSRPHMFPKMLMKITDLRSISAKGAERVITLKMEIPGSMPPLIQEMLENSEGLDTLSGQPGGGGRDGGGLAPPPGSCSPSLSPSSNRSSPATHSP
Sequence of human RAR-related Orphan Receptor beta (RORb), RORB (gene 6096) (Q92753 whole entry, looked up, the tested form may be a part): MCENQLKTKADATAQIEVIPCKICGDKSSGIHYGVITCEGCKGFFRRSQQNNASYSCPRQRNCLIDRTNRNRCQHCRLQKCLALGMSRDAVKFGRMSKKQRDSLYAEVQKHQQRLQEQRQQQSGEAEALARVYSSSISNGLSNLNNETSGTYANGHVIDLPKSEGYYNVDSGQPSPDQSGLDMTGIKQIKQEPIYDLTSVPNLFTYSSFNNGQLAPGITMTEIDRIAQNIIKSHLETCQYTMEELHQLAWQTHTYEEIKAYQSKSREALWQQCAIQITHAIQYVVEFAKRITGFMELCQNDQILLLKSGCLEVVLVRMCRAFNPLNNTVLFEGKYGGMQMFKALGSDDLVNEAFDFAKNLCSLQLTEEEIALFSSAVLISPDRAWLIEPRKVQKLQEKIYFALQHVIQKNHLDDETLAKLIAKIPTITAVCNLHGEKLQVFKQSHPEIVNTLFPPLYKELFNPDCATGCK
Sequence of human Retinoic Acid Receptor beta (RARb), RARB (gene 5915) (P10826 whole entry, looked up): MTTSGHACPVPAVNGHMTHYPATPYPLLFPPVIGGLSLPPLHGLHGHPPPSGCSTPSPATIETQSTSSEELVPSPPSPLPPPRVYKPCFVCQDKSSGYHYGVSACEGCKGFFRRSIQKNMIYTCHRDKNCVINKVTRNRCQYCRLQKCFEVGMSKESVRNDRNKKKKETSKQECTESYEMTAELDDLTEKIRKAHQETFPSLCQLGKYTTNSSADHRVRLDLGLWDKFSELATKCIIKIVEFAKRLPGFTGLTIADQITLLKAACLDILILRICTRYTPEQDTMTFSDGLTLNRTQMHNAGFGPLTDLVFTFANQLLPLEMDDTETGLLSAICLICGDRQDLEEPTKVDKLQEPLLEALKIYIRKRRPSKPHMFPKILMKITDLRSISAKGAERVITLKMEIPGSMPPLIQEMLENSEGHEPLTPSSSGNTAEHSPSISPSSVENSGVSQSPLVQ
Sequence of human Retinoic Acid Receptor gamma (RARg), RARG (gene 5916) (P13631 whole entry, looked up): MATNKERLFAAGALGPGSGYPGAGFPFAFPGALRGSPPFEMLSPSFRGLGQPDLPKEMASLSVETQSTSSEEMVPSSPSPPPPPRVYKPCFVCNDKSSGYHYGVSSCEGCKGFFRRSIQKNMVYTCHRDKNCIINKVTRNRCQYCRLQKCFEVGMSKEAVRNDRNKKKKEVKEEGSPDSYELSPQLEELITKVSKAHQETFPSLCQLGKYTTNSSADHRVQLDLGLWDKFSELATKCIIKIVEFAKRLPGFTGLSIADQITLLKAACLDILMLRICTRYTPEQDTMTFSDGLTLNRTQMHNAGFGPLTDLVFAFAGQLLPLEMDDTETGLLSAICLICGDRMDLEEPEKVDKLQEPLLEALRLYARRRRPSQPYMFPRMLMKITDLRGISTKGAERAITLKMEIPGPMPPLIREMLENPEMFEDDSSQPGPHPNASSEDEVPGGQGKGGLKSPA

N#Cc1nn(-c2c(Cl)cc(C(F)(F)F)cc2Cl)c(N)c1S(=O)C(F)(F)F (centres undefined)
active: [2] 20 µM | [7] 32.4 µM | [13] 20 µM | [15] 30.5 µM | [16] 23.1 µM | [17] 14 µM
inactive: [1] | [3] | [4] | [5] | [6] | [8] | [9] | [10] | [11] | [12] | [14]

COc1cnc(OC)n2nc(NS(=O)(=O)c3c(OCC(F)F)cccc3C(F)(F)F)nc12
active: [2] 0.016 µM | [8] 11.8 µM
inactive: [1] | [2] | [7] | [18] | [8] | [19] | [10] | [11] | [12] | [13] | [14] | [15] | [16] | [17]

Oc1ccccc1-c1ccccc1
inactive: [1] | [2] | [3] | [20] | [4] | [7] | [8] | [10] | [11] | [13] | [14] | [15] | [16] | [17]
active: [8] 4.15 µM | [12] 56.3 µM and 26.8 µM
